Test results published in PubChem BioAssay AID485341 (National Center for Advancing Translational Sciences (NCATS), 2010).
Out of some 330,000 compounds screened, about 1,700 (0.52%) were called active. This excerpt belongs to a sample that is enriched for actives. Values without a mark were called inactive. Calls follow the shape of the dose curve; as a rule, active = well fitted inhibition curve with a large enough effect; inconclusive = small, poorly fitted or top-dose-only effect; inactive = no such curve, though single readings can be large or run the other way.

Target: Beta-lactamase (Escherichia coli (strain K12)) (UniProt P00811)
Test: qHTS Inhibitors of AmpC Beta-Lactamase (assay without detergent); also: nearly all actives have a fitted effect of over 20% in size
Conditions: AmpC nitrocefin hydrolysis, absorbance 480 nm, 0.0001% Triton; series mostly up to 57.1 µM; activity change, negative = inhibition: at the top concentration
Method: NIH Molecular Libraries Probe Production Network [MLPCN] NIH Chemical Genomics Center [NCGC] Assay Provider: Professor Brian Shoichet, UCSF Assay Overview: This aggregation profiling approach exploits the sensitivity of aggregate formation to detergent. Inhibition of b-lactamase is measured in the presence and absence of 0.01% Triton X-100. This particular assay had the prescence of 0.01% Triton X-100. See Pubchem assay "Promiscuous and Specific Inhibitors of AmpC Beta-Lactamase (assay without detergent)" for related screen. Compounds that inhibit only in the absence of detergent are considered likely promiscuous aggregators. A screen of 1,030 compounds was performed in Brian Shoichet's lab in 96-well format. AmpC activity was measured by following the absorbance at 480 nm. Nitrocefin is a chromogenic substrate: while nitrocefin is yellow (lmax 390 nm), the product of its hydrolysis is red (lmax 486 nm, 17,000 M-1). AmpC beta lactamase was provided by Shoichet Lab, UCSF.
Buffer: 20 mM phosphate buffer, pH 7.0 Triton X-100: No Detergent screen: 0.0001%, Detergent screen: 0.01%. Reagents/Controls: Buffer in columns 3 and 4 as negative control (no enzyme). 5.3 nM AmpC in columns 1, 2, 5-48. Titration of UCSF compound 9 control (from 10 mM, then 1:2) pin-transferred to column 2. Column 1 is neutral (100% activity). Assay Steps: Six uL of reagents were dispensed to 1536-well Greiner black clear bottom plates. Compounds and controls (23 nL) were transferred via Kalypsys PinTool. The plates were incubated for 15 min at room temperature, and then 2 uL of 800 uM solution of nitrocefin was added to start the reaction. The plates were immediately transferred to and read every 20 seconds for 4 min on ViewLux (Perkin-Elmer) High-throughput CCD imager using 480 nm absorbance protocol. During dispense, reagent bottles were kept submerged into 4 deg C water bath. Keywords: NIH Roadmap, MLSCN, MLI, MLSMR, qHTS, NCGC, AmpC Beta-Lactamase, Aggregation
Potency is read from the fitted curve at half-maximal effect.

Beta-lactamase (Escherichia coli (strain K12)), sequence (P00811 whole entry, looked up): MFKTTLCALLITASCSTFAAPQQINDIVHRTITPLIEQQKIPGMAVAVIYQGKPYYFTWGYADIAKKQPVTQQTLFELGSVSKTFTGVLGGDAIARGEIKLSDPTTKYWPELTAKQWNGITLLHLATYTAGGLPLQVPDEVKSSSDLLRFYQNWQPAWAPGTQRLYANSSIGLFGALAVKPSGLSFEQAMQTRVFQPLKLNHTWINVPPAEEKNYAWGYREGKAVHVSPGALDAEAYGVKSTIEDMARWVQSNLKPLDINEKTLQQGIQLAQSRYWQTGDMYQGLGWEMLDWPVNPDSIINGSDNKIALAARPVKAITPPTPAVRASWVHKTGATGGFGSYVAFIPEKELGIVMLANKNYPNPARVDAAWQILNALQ

Compound	activity change, negative = inhibition	Potency
CN(C)S(=O)(=O)c1ccc(NC(=O)COC(=O)c2n[nH]c3ccccc23)cc1	-36.1%	–
O=C1OC(OC(=O)c2ccccc2Br)C(N2CCOCC2)=C1Cl (stereo not given)	–	4.47 µM (active)
COCCCNC(=S)N1CCN(c2nc(-c3cccc(OC)c3)cs2)CC1	136%	–
O=S(=O)(Nc1ncccn1)c1ccc(NS(=O)(=O)c2cccc(Cl)c2Cl)cc1	-27.4%	–
CSCC[C@H](NC(=O)N1CCn2c1nc1ccccc12)C(=O)NCc1ccc2c(c1)OCO2	85%	–
O=C(CN1CCCC1)Nc1sc2c(c1C(=O)Nc1ccccc1)CCCC2	10.1%	–
CC1(C)C2CC=C(/C=N/NC(=O)C3CC3)C1C2 (stereo not given)	-16.2%	–
CC(=NCc1ccco1)c1c(C(F)(F)F)[nH]n(-c2nc3ccccc3s2)c1=O	-14.9%	–
C=CCN(CC=C)S(=O)(=O)c1ccc(C(=O)Nc2nc3c(s2)CCc2ccccc2-3)cc1	–	8.91 µM (active)
NS(=O)(=O)c1ccc(CNC(=O)c2cccc(S(=O)(=O)N3CCc4ccccc43)c2)cc1	–	14.1 µM (active)
Cc1ccc(S(=O)(=O)N2CCCC2CO)cc1 (stereo not given)	-11.5%	–
O=C(COC(=O)/C=C/c1cccs1)NC1CCCCC1	-10.1%	–
Cc1ccccc1Cn1nc(C)c(NC(=O)C(F)(F)F)c1C	2.13%	–
CC(C)CC1(C)NC(=O)N(CC(=O)Nc2ccc3c(c2)OCCO3)C1=O (stereo not given)	-18.8%	–
CCOC(=O)C1CCCN(C(=O)CSc2nnc3nc(C)cc(C)n23)C1 (stereo not given)	122%	–
CCN=C1SC(CC(=O)Nc2ccc(C)cc2)C(=O)N1CC (stereo not given)	2.59%	–
COc1ccc(-n2nnnc2SCC(=O)c2ccc(OC)c(OC)c2)cc1	97.5%	–
COc1ccc(COC(=O)c2n[nH]c3ccccc23)cc1F	-30.2%	–
CN(CCC1CCOCC1)C(=O)CC1C(=O)NCCN1Cc1cccc(F)c1 (stereo not given)	-3.93%	–
COc1ccccc1NC(=O)CSc1nnc(Cc2cccn2C)n1-c1ccc(F)cc1	–	1.41 µM (active)
COc1ccc(-c2cc(C(=O)N(C)CC(=O)Nc3ccccc3Cl)c3ccccc3n2)cc1OC	86.4%	–
COc1ccc(CSc2nnnn2-c2ccc(O)cc2)cc1F	–	22.4 µM (active)
COc1ccc(CSc2nnnn2-c2ccc(C(=O)O)cc2)cc1	-18.9%	–
Cc1cc(C)c(-c2csc(NC(=O)CCCc3nc4ccccc4c(=O)[nH]3)n2)c(C)c1	–	35.5 µM (active)
Cc1ccccc1C(=O)Nc1ccccc1NC(=O)c1ccccc1C	-28.1%	–

Compound	activity change, negative = inhibition	Potency
Cc1ccc(NC(=O)CCCNC(=O)c2ccc(Cl)cc2)cc1S(=O)(=O)N1CCCCC1	-9.32%	–
COC(=O)C1=C(Nc2ccc(OC)cc2)C=C(C)C(C(=O)OC)C1c1ccc(C)cc1 (stereo not given)	7.69%	–
CCOCCCNC(=O)c1ccc(CS(=O)(=O)c2cccc(C(F)(F)F)c2)o1	16.8%	–
CCN(CC)S(=O)(=O)c1ccc2nc(COC(=O)c3n[nH]c4ccccc34)[nH]c2c1	–	22.4 µM (active)
COc1cccc(/C=N/NC(=O)c2[nH]nc3c2CCc2ccccc2-3)c1O	–	5.62 µM (active)
CC(O)c1nc2c(c(=O)n(C)c(=O)n2C)n1C (stereo not given)	-0.321%	–
COC(=O)c1ccc(CSc2nnc(NC(C)C)s2)cc1	-22.8%	–
Clc1cccc(CN2COc3c(cc(Cl)c4cccnc34)C2)c1	–	35.5 µM (active)
Cc1ccccc1C(=O)O	-15.1%	–
COC(=O)C1=C(Nc2ccc(C)cc2)C=C(C)C(C(=O)OC)C1c1ccc(F)cc1 (stereo not given)	-25.5%	–
Cn1nccc1/C=N\NC(=O)c1ccc(Cl)cc1	-18.8%	–
Cc1ccc(S(=O)(=O)N(Cc2ccccc2)c2ccccn2)cc1[N+](=O)[O-]	-57.8%	–
Cc1cc(NC(=O)COn2nnc3ccccc32)no1	-10.9%	–
COc1ccccc1C(=O)NCC(=O)OCC(=O)Nc1nnc(-c2ccccc2)o1	-23.1%	–
O=C(COC(=O)c1ccc(Oc2ccccc2)cc1)Nc1nnc(-c2ccccc2)o1	–	12.6 µM (active)
COc1cc(OC)cc(C(=O)NNC(=O)CNC(=O)c2ccc(Br)o2)c1	-17.5%	–
Cc1c(Cl)cccc1NC(=O)CC1SC(=NCC2CCCO2)NC1=O (stereo not given)	-26.1%	–
Cc1cc2ncn(CCCCOc3ccccc3)c2cc1C	38.5%	–
CCOC(=O)c1ccc(NC(=O)CS(=O)(=O)c2cn(CC)c3ccccc23)cc1	-17.8%	–
Cc1nn(Cc2ccc(F)cc2)c(C)c1NC(=O)c1cccnc1Cl	-7.61%	–
CSc1ccccc1NC(=O)C(C)N1C(=O)c2ccccc2S1(=O)=O (stereo not given)	-13.6%	–
CC(=O)Nc1ccc(NC(=O)CSc2nnc(COc3ccccc3C)n2CC2CCCO2)cc1 (stereo not given)	12.5%	–
CCOCCn1[nH]c2ccccc2c1=O	-13%	–
O=C1CCC(=O)N(c2ccccc2)N1	0.2%	–
COc1ccc(CC(=O)N[C@@H]2c3cc(OC)c(OC)cc3C[C@H]2OCc2ccccc2)cc1	142%	–
